Experimental data taken from the supplement of paper PMC7411054.
Where a name gives a salt, the structure may show the parent alone.

How the values were obtained:
Conditions in all cases: treatment time: 24 h
[1] = tested on: A549-ACTB-RAB5A; assay: phenotypically active (imaging signature differs from DMSO and reproducible) at any of 0.3-9 uM (binary (1 = active, 0 = inactive)); higher = active
Method in brief: (§1)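 Each of fifteen gene-edited A549, HepG2 and WPMY1 reporter lines, marked with BFP for segmentation and GFP and RFP/FusionRed, was treated in four wells at 0.3, 1, 3 or 9 µM for 24 h prior to live imaging. Normalisation of per-well live-cell features used solvent control wells. Deviation needed ≥3 of 4 wells beyond the 95th percentile of control Euclidean distances, and reproducibility needed a median replicate Pearson correlation above the 95th percentile of non-replicates. Both were required for phenotypic activity.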

[2] = tested on: A549-CANX-COX4; assay: as above
Method in brief: as §1

[3] = tested on: A549-GM130-SQSTM1; assay: as above
Method in brief: as §1

[4] = tested on: A549-TUBA1B-RELA; assay: as above
Method in brief: as §1

[5] = tested on: HepG2-ACTB-RAB5A; assay: as above
Method in brief: as §1

[6] = tested on: HepG2-CANX-COX4; assay: as above
Method in brief: as §1

[7] = tested on: HepG2-GM130-SQSTM1; assay: as above
Method in brief: as §1

[8] = tested on: HepG2-TUBA1B-RELA; assay: as above
Method in brief: as §1

[9] = tested on: WPMY1-ACTB-RAB5A; assay: as above
Method in brief: as §1

[10] = tested on: WPMY1-CANX-COX4; assay: as above
Method in brief: as §1

[11] = tested on: WPMY1-GM130-SQSTM1; assay: as above
Method in brief: as §1

[12] = tested on: WPMY1-TUBA1B-RELA; assay: as above
Method in brief: as §1

[13] = tested on: A549-TP53BP1-CLTA; assay: as above
Method in brief: as §1

[14] = tested on: HepG2-TP53BP1-CLTA; assay: as above
Method in brief: as §1

[15] = tested on: WPMY1-TP53BP1-CLTA; assay: as above
Method in brief: as §1

[16] = tested on: HepG2-GM130-SQSTM1; assay: lowest phenotypically active concentration; higher = less potent
Method in brief: as §1

[17] = tested on: WPMY1-GM130-SQSTM1; assay: as above
Method in brief: as §1

[18] = tested on: WPMY1-TP53BP1-CLTA; assay: as above
Method in brief: as §1

[19] = tested on: HepG2-CANX-COX4; assay: as above
Method in brief: as §1

[20] = tested on: HepG2-TUBA1B-RELA; assay: as above
Method in brief: as §1

C[C@H](N)Cc1ccccc1 [dextroamphetamine]
active: phenotypically active [1] 1 | phenotypically active [3] 1 | phenotypically active [4] 1
inactive: phenotypically active [2] 0 | phenotypically active [5] 0 | phenotypically active [6] 0 | phenotypically active [7] 0 | phenotypically active [8] 0 | phenotypically active [9] 0 | phenotypically active [10] 0 | phenotypically active [11] 0 | phenotypically active [12] 0

O=P1(N(CCCl)CCCl)NCCCO1 (stereo not given) [cyclophosphamide]
inactive: phenotypically active [2] 0 | phenotypically active [13] 0 | phenotypically active [5] 0 | phenotypically active [6] 0 | phenotypically active [7] 0 | phenotypically active [14] 0 | phenotypically active [8] 0 | phenotypically active [9] 0 | phenotypically active [10] 0 | phenotypically active [11] 0 | phenotypically active [15] 0 | phenotypically active [12] 0

BrC1C(Br)C(Br)C(Br)C(Br)C1Br (stereo not given) [1,2,3,4,5,6-Hexabromocyclohexane]
9 µM: lowest phenotypically active concentration [16]
inactive: phenotypically active [1] 0 | phenotypically active [2] 0 | phenotypically active [3] 0 | phenotypically active [13] 0 | phenotypically active [4] 0 | phenotypically active [5] 0 | phenotypically active [6] 0 | phenotypically active [14] 0 | phenotypically active [8] 0 | phenotypically active [9] 0 | phenotypically active [10] 0 | phenotypically active [11] 0 | phenotypically active [15] 0 | phenotypically active [12] 0
active: phenotypically active [7] 1

CN1C[C@H](CO)C=C2c3cccc4[nH]cc(c34)C[C@H]21 [Lysergol]
9 µM: lowest phenotypically active concentration [17]
active: phenotypically active [11] 1
inactive: phenotypically active [1] 0 | phenotypically active [2] 0 | phenotypically active [3] 0 | phenotypically active [13] 0 | phenotypically active [4] 0 | phenotypically active [5] 0 | phenotypically active [6] 0 | phenotypically active [7] 0 | phenotypically active [14] 0 | phenotypically active [8] 0 | phenotypically active [9] 0 | phenotypically active [10] 0 | phenotypically active [15] 0 | phenotypically active [12] 0

C[C@@H](CO)NC(=O)[C@@H]1C=C2c3cccc4[nH]cc(c34)C[C@H]2N(C)C1 [Ergobasine]
inactive: phenotypically active [1] 0 | phenotypically active [2] 0 | phenotypically active [4] 0 | phenotypically active [5] 0 | phenotypically active [6] 0 | phenotypically active [14] 0 | phenotypically active [8] 0 | phenotypically active [9] 0 | phenotypically active [12] 0
active: phenotypically active [3] 1 | phenotypically active [13] 1 | phenotypically active [7] 1 | phenotypically active [10] 1 | phenotypically active [11] 1 | phenotypically active [15] 1
9 µM: lowest phenotypically active concentration [16] | lowest phenotypically active concentration [17] | lowest phenotypically active concentration [18]

CC(C)c1cccc(C(C)C)c1O [propofol]
inactive: phenotypically active [1] 0 | phenotypically active [2] 0 | phenotypically active [3] 0 | phenotypically active [13] 0 | phenotypically active [4] 0 | phenotypically active [5] 0 | phenotypically active [6] 0 | phenotypically active [7] 0 | phenotypically active [14] 0 | phenotypically active [8] 0 | phenotypically active [9] 0 | phenotypically active [10] 0 | phenotypically active [15] 0 | phenotypically active [12] 0
active: phenotypically active [11] 1
3 µM: lowest phenotypically active concentration [17]

CCCN1C[C@H](CSC)C[C@@H]2c3cccc4[nH]cc(c34)C[C@H]21 [pergolide]
inactive: phenotypically active [1] 0 | phenotypically active [2] 0 | phenotypically active [3] 0 | phenotypically active [13] 0 | phenotypically active [4] 0 | phenotypically active [5] 0 | phenotypically active [6] 0 | phenotypically active [7] 0 | phenotypically active [14] 0 | phenotypically active [8] 0 | phenotypically active [9] 0 | phenotypically active [10] 0 | phenotypically active [15] 0 | phenotypically active [12] 0
9 µM: lowest phenotypically active concentration [17]
active: phenotypically active [11] 1

C[C@H]1C(=O)O[C@@H]2CCN3CC=C(COC(=O)[C@](C)(O)[C@]1(C)O)[C@H]23 [Monocrotaline]
active: phenotypically active [4] 1
inactive: phenotypically active [1] 0 | phenotypically active [2] 0 | phenotypically active [3] 0 | phenotypically active [13] 0 | phenotypically active [5] 0 | phenotypically active [6] 0 | phenotypically active [7] 0 | phenotypically active [14] 0 | phenotypically active [8] 0 | phenotypically active [9] 0 | phenotypically active [10] 0 | phenotypically active [11] 0 | phenotypically active [15] 0 | phenotypically active [12] 0

C[C@]12CC[C@H](O)C[C@H]1CC[C@@H]1[C@@H]2CC[C@]2(C)[C@@H](C3=CC(=O)OC3)CC[C@]12O [Digitoxigenin]
active: phenotypically active [2] 1 | phenotypically active [13] 1 | phenotypically active [5] 1 | phenotypically active [6] 1 | phenotypically active [7] 1 | phenotypically active [14] 1 | phenotypically active [8] 1 | phenotypically active [9] 1 | phenotypically active [10] 1 | phenotypically active [11] 1 | phenotypically active [15] 1 | phenotypically active [12] 1
1 µM: lowest phenotypically active concentration [17]
≤ 0.3 µM: lowest phenotypically active concentration [19] | lowest phenotypically active concentration [16] | lowest phenotypically active concentration [20] | lowest phenotypically active concentration [18]

CCC(=O)C(CC(C)N(C)C)(c1ccccc1)c1ccccc1 (stereo not given) [methadone]
inactive: phenotypically active [1] 0 | phenotypically active [2] 0 | phenotypically active [3] 0 | phenotypically active [4] 0 | phenotypically active [5] 0 | phenotypically active [6] 0 | phenotypically active [7] 0 | phenotypically active [8] 0 | phenotypically active [9] 0 | phenotypically active [10] 0 | phenotypically active [11] 0 | phenotypically active [12] 0

Cc1sc2c(c1C)C(c1ccc(Cl)cc1)=N[C@H](CC(=O)OC(C)(C)C)c1nnc(C)n1-2
9 µM: lowest phenotypically active concentration [19] | lowest phenotypically active concentration [16] | lowest phenotypically active concentration [17]
active: phenotypically active [5] 1 | phenotypically active [6] 1 | phenotypically active [7] 1 | phenotypically active [11] 1 | phenotypically active [12] 1
inactive: phenotypically active [1] 0 | phenotypically active [2] 0 | phenotypically active [3] 0 | phenotypically active [13] 0 | phenotypically active [4] 0 | phenotypically active [14] 0 | phenotypically active [8] 0 | phenotypically active [9] 0 | phenotypically active [10] 0 | phenotypically active [15] 0

CN1[C@@H]2CC[C@H]1C[C@@H](OC(=O)[C@H](CO)c1ccccc1)C2 [Hyoscyamine (L)]
inactive: phenotypically active [1] 0 | phenotypically active [2] 0 | phenotypically active [3] 0 | phenotypically active [4] 0 | phenotypically active [5] 0 | phenotypically active [6] 0 | phenotypically active [7] 0 | phenotypically active [8] 0 | phenotypically active [9] 0 | phenotypically active [10] 0 | phenotypically active [11] 0 | phenotypically active [12] 0

O=C1CCCN1CC#CCN1CCCC1 [Oxotremorine sesquifumarate]
inactive: phenotypically active [2] 0 | phenotypically active [13] 0 | phenotypically active [5] 0 | phenotypically active [6] 0 | phenotypically active [7] 0 | phenotypically active [14] 0 | phenotypically active [8] 0 | phenotypically active [9] 0 | phenotypically active [10] 0 | phenotypically active [11] 0 | phenotypically active [15] 0 | phenotypically active [12] 0

C[C@H]1CC[C@@H]2N(C1)C[C@H]1[C@@H]3C[C@H]4[C@@H](CC(=O)[C@H]5C[C@@H](O)CC[C@@]54C)[C@@H]3CC[C@H]1[C@]2(C)O [Imperialine]
active: phenotypically active [9] 1 | phenotypically active [10] 1
inactive: phenotypically active [1] 0 | phenotypically active [2] 0 | phenotypically active [3] 0 | phenotypically active [13] 0 | phenotypically active [4] 0 | phenotypically active [5] 0 | phenotypically active [6] 0 | phenotypically active [7] 0 | phenotypically active [14] 0 | phenotypically active [8] 0 | phenotypically active [11] 0 | phenotypically active [15] 0 | phenotypically active [12] 0

N#Cc1c(Oc2cccc(OS(=O)(=O)CCCC(F)(F)F)c2)cccc1C(F)(F)F
9 µM: lowest phenotypically active concentration [16]
active: phenotypically active [7] 1
inactive: phenotypically active [1] 0 | phenotypically active [2] 0 | phenotypically active [3] 0 | phenotypically active [13] 0 | phenotypically active [4] 0 | phenotypically active [5] 0 | phenotypically active [6] 0 | phenotypically active [14] 0 | phenotypically active [8] 0 | phenotypically active [9] 0 | phenotypically active [10] 0 | phenotypically active [11] 0 | phenotypically active [15] 0 | phenotypically active [12] 0

CC[C@@H](C)C(=O)O[C@H]1[C@H](O)[C@H]2[C@@H](CN3C[C@@H](C)CC[C@H]3[C@@]2(C)O)C2C[C@]34O[C@]5(O)[C@@H](OC(=O)[C@](C)(O)CC)CC[C@@]3(C)[C@@H]5[C@@H](OC(C)=O)[C@@H](OC(C)=O)[C@H]4[C@@]21O (stereo not given in full) [Protoveratrine A]
inactive: phenotypically active [1] 0 | phenotypically active [2] 0 | phenotypically active [13] 0 | phenotypically active [4] 0 | phenotypically active [5] 0 | phenotypically active [6] 0 | phenotypically active [7] 0 | phenotypically active [14] 0 | phenotypically active [8] 0 | phenotypically active [9] 0 | phenotypically active [10] 0 | phenotypically active [11] 0 | phenotypically active [15] 0 | phenotypically active [12] 0
active: phenotypically active [3] 1

C[C@@H]1NCCc2cc(O)c(O)cc21 [Salsolinol hydrobromide]
inactive: phenotypically active [1] 0 | phenotypically active [2] 0 | phenotypically active [3] 0 | phenotypically active [13] 0 | phenotypically active [4] 0 | phenotypically active [5] 0 | phenotypically active [6] 0 | phenotypically active [7] 0 | phenotypically active [14] 0 | phenotypically active [8] 0 | phenotypically active [9] 0 | phenotypically active [10] 0 | phenotypically active [15] 0 | phenotypically active [12] 0
9 µM: lowest phenotypically active concentration [17]
active: phenotypically active [11] 1

N[C@@H]1C[C@H]1c1cc(F)cc(F)c1OCc1ccccc1
9 µM: lowest phenotypically active concentration [17] | lowest phenotypically active concentration [18]
inactive: phenotypically active [1] 0 | phenotypically active [2] 0 | phenotypically active [3] 0 | phenotypically active [13] 0 | phenotypically active [4] 0 | phenotypically active [5] 0 | phenotypically active [6] 0 | phenotypically active [7] 0 | phenotypically active [14] 0 | phenotypically active [8] 0 | phenotypically active [10] 0 | phenotypically active [12] 0
active: phenotypically active [9] 1 | phenotypically active [11] 1 | phenotypically active [15] 1

C[N+]12CCC(CC1)C(OC(=O)C(O)(c1ccccc1)c1ccccc1)C2 (stereo not given) [clidinium]
inactive: phenotypically active [2] 0 | phenotypically active [13] 0 | phenotypically active [5] 0 | phenotypically active [6] 0 | phenotypically active [7] 0 | phenotypically active [14] 0 | phenotypically active [8] 0 | phenotypically active [9] 0 | phenotypically active [10] 0 | phenotypically active [11] 0 | phenotypically active [15] 0 | phenotypically active [12] 0

CCC(=O)O[C@](Cc1ccccc1)(c1ccccc1)[C@H](C)CN(C)C [propoxyphene]
inactive: phenotypically active [2] 0 | phenotypically active [13] 0 | phenotypically active [5] 0 | phenotypically active [6] 0 | phenotypically active [7] 0 | phenotypically active [14] 0 | phenotypically active [8] 0 | phenotypically active [9] 0 | phenotypically active [10] 0 | phenotypically active [11] 0 | phenotypically active [15] 0 | phenotypically active [12] 0
